# Test results taken from ChEMBL document CHEMBL1157539, “Thousands of chemical starting points for antimalarial lead identification” (Nature, 2010).
# System: Plasmodium falciparum
# Test: GSK_TCMDC: Inhibition of Plasmodium falciparum 3D7 in whole red blood cells, using parasite LDH activity as an index of growth. Test compounds present at 2uM
# Type: functional
row,Compound,Inhibition
1,COc1ccc(Nc2nccc(N3CCC(NC(=O)Nc4cccc(C(C)=O)c4)C3)n2)cc1 (centres undefined),98%
2,O=C(NC1CCN(Cc2ccccc2O)C1)c1ccc(Cl)c(Cl)c1.O=C(O)C(F)(F)F (centres undefined),92%
3,COc1cccc2sc(Nc3nc(-c4ccccn4)cs3)nc12,94%
4,CC(C)(C)OC(=O)NCc1ccc(Nc2nnc(-c3cccc(OCC(=O)NCc4cc(C(F)(F)F)cc(C(F)(F)F)c4)c3)o2)cc1,90%

# System: Plasmodium falciparum
# Test: GSK_TCMDC: Inhibition of Plasmodium falciparum Dd2 in whole red blood cells, using parasite LDH activity as an index of growth. Test compounds present at 2uM
# Type: functional
row,Compound,Inhibition
1,COc1ccc2nccc(NC(=O)N3CCC(NCc4cc5ccccc5[nH]4)CC3)c2n1.O=C(O)C(=O)O,29%
2,CC(C)CNC(=S)N1CCCN(c2nc3ccc(Cl)cc3s2)CC1,11%
3,CC(C)(C)c1ccc(-c2ccccc2CNC(=O)c2cccc(O)c2)cc1,88%
4,COc1cc2c(OC)cccc2cc1CNCCCCCCNCc1cc2cccc(OC)c2cc1OC.CS(=O)(=O)O,7%
5,Cc1ccc(/C=C/C(=O)NCCCCCN2CCC(c3c[nH]c4ccccc34)CC2)cc1,7%
6,CCCCc1ccc(C(=O)NC2CCN(C[C@H](O)c3ccnc4ccc(OC)cc34)CC2)cc1,22%
7,CCC(CC)(Cc1ccccc1)NC(=O)[C@H](CC1CCCCC1)Nc1ccc(C#N)c2ccccc12.O=C(O)C(F)(F)F,76%
8,CC(C)(C)OC(=O)NCc1ccc(Nc2nnc(-c3cccc(C(=O)NCCC(c4ccccc4)c4ccccc4)c3)o2)cc1,89%
9,CCN(CC)CCN(Cc1ccc(-c2ccc(C(F)(F)F)cc2)cc1)C(=O)Cn1c(CCc2cccc(F)c2F)nc(=O)c2sccc21.O=C(O)C(O)C(O)C(=O)O,70%
10,CC(C)CNCc1ccc(-c2ccc(CN(CCCN3CCN(C)CC3)C(=O)CCC3CCCC3)cc2)cc1.O=C(O)C(F)(F)F,87%
11,O=S(=O)(Nc1cccc(CCN2CCC(N3CCCCC3)CC2)c1)c1ccc(Oc2ccccc2)nc1,0%
12,Oc1ccc(OCc2ccccn2)cc1,0%
13,Br.NCC(=O)NC12CC3CC(CC(C3)C1)C2,0%
14,O=C(N[C@H]1CCN(Cc2ccc(OC3CCN(Cc4ccccc4)CC3)c(Br)c2)C1)c1ccc(Cl)c(Cl)c1.O=C(O)C(F)(F)F,30%
15,Cc1c(Cl)cccc1S(=O)(=O)Nc1ccc(CCN2CCC(N)CC2)cc1.Cl,4%
16,Cl.N=C(Cc1ccc(Cl)cc1)NCCN1CCCCCC1,94%
17,Cc1nc(C)c(C2CCC(c3ccc(Cl)cc3)CC2)c(O)c1Cl (centres undefined),97%
18,O=C(N[C@@H](Cc1ccccc1)CN1CCC(Oc2ccc(F)cc2)CC1)c1ccc(OCCCN2CCCCC2)cc1.O=C(O)C(F)(F)F,92%
19,CC(C)(C)c1ccc2[nH]c(-c3ccc(/C=C/C(=O)NCc4cccc(C(F)(F)F)c4)cc3)nc2c1,11%
20,COc1ccc(-c2cccc(NC(=O)c3ccc(Cl)cc3)c2)cc1CN(C)CCN(C)C.O=C(O)C(F)(F)F,61%

row,Compound,Inhibition
1,O=[N+]([O-])c1cccc(C=NNc2nc(=Nc3ccccc3)[nH]c(=Nc3ccccc3)[nH]2)c1,55%
2,CCS(=O)(=O)O.Cc1cc(NC(=O)NC(=N)N)ccc1Cl,15%
3,C[C@@H](Oc1cc(-n2cnc3ccc(NC(=O)CCN4CCCCC4)cc32)sc1C(N)=O)c1ccccc1Cl,60%
4,O=C(O)C(F)(F)F.c1ccc2[nH]c(-c3ccc(-c4ccc(CN5CCN(CCN6CCOCC6)CC5)cc4)cc3)nc2c1,99%
5,CCN(CCCN1CCCCC1)c1cc(C)nc(Nc2ccc(Cl)c(C(F)(F)F)c2)n1.O=C(O)C(F)(F)F,55%
6,Cc1n[nH]c2ccc(-c3cc(OC[C@@H](N)Cc4ccccc4)cnc3-c3ccc(OCc4cccc(F)c4)cc3)cc12.O=C(O)C(F)(F)F,59%
7,Cc1cccc(OCC(=O)Nc2cccc(NC(=O)COc3cccc(C)c3)n2)c1,30%
8,Cc1ccc(-c2cc3nc4c(c(NCCCn5ccnc5)n3n2)CCC4)cc1,21%
9,O=C(/C=C/c1ccc(Cl)cc1)NCCCCCN1CCC(c2c[nH]c3ccccc23)CC1,15%
10,Cl.NOCCCOc1ccccc1,0%
11,N#Cc1cccc(NC(=O)c2cccc(S(=O)(=O)NC3CCN(CC4CCCCC4)C3)c2)c1.O=C(O)C(F)(F)F (centres undefined),27%
12,N#Cc1ccc(C(=O)NC2CCN(CCCCCNC(=O)/C=C/c3ccc(Cl)c(Cl)c3)CC2)cc1,1%
13,CN(C)CCNC(=O)c1ccc2c(c1)n(C1CCN(S(=O)(=O)c3ccc(-c4ccccc4)cc3)CC1)c(=O)n2CC1CCCCC1,66%
14,N=C(N)c1ccc(Nc2nccc(Nc3nc(-c4ccccc4)cs3)n2)cc1.O=C(O)C(F)(F)F,75%
15,c1cncc(-c2cc(N3CCCCC3)nc(-c3ccncc3)n2)c1,46%
16,CN(C)c1ccc(-c2csc(C(=O)NCC3CCN(CC4CCCCC4)C3)c2)cc1.O=C(O)C(F)(F)F (centres undefined),28%
17,COc1ccc(Nc2nccc(N3CCC(NC(=O)Nc4cccc(C(C)=O)c4)C3)n2)cc1 (centres undefined),79%
18,O=C(NC1CCN(Cc2ccccc2O)C1)c1ccc(Cl)c(Cl)c1.O=C(O)C(F)(F)F (centres undefined),62%
19,COc1cccc2sc(Nc3nc(-c4ccccn4)cs3)nc12,76%
20,CC(C)(C)OC(=O)NCc1ccc(Nc2nnc(-c3cccc(OCC(=O)NCc4cc(C(F)(F)F)cc(C(F)(F)F)c4)c3)o2)cc1,19%
